# Laboratory results taken from PubChem BioAssay.
# Activity calls are given as the source filed them. Rule as the data show it, unless noted: active = inhibition above about 80%; inactive = the rest.
# What was measured:
# [1] = drug combination growth inhibition, ovarian cancer – cell-based, oncology-focused library, rucaparib conditional, profiling panel (AID 1508598;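 active = normalized viability below 100% at a tested concentration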); settings: patient-derived ovarian cancer cells, CellTiter-Glo viability, 144 h, at 5 µM, stronger effect = lower value
# [2] = growth inhibition, single agent or in combination, cell-based, chromothripsis tumors, cisplatin or BGB combos (AID 1671449); settings: LFS_MB_P medulloblastoma cells;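 also: cells exposed for 96 hours; 0% = vehicle DMSO and 100% = killing by high DMSO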
# [3] = growth inhibition, single agent and combos, cell-based, chromothripsis tumors, cisplatin or BGB combos (AID 1671450); settings: HDN33 neuroblastoma cells, stronger effect = higher value;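 also: cells exposed to compound for four days; 0% = vehicle DMSO and 100% = cell killing by high DMSO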
# [4] = growth inhibition, single agents and combos, ICB984, cell-based, cisplatin or BGB combos, synergistic combos for chromothripsis tumors (AID 1671451; call rule not given here;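 also: cells exposed for 96 hours before readout; 0% = vehicle DMSO and 100% = killing by high DMSO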); settings: ICB984 medulloblastoma cells, drug combinations, stronger effect = higher value
# [5] = growth inhibition, single agents and combos, HTB85, cell-based, BGB or cisplatin IC20 combos, synergistic combos for chromothripsis tumors (AID 1671453); settings: HTB85 osteosarcoma cells, drug combinations, stronger effect = higher value;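 also: cells exposed for 96 hours before readout; 0% = vehicle DMSO and 100% = high DMSO killing control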
# [6] = growth inhibition, MDA-MB-436, cell-based, BGB or cisplatin combos, synergistic combos for chromothripsis tumors (AID 1671458; call rule not given here;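 also: cells exposed for 96 hours; 0% = vehicle DMSO and 100% = killing by high DMSO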); settings: MDA-MB-436 breast carcinoma growth inhibition, drug combinations, stronger effect = higher value
# [7] = BT084 cell growth, single and combined drugs, ICGC_MB145, cisplatin and BGB IC40 combos (AID 1671461); settings: BT084 medulloblastoma cells, drug combinations, stronger effect = higher value;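 also: cells exposed to drugs for 96 hours; 0% = vehicle DMSO and 100% = high DMSO full killing control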
# [8] = RCMB18 cell growth, single agent and combined, cisplatin and BGB IC40 combos (AID 1671462); settings: RCMB18 medulloblastoma cells, stronger effect = higher value;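 also: cells exposed to compound for four days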
compound,measurement,setting,value
Nc1ccccc1NC(=O)c1ccc(CNc2nccc(-c3cccnc3)n2)cc1,viability,"[1]; OCI-C5x cells, with rucaparib 10 µM, 100% = cells with rucaparib alone",5.71% (active)
same,viability,"[1]; OCI-C5x cells, without rucaparib",5.7% (active)
same,viability,"[1]; OCI-P5x cells, with rucaparib 20 µM, 100% = cells with rucaparib alone",9.81% (active)
same,viability,"[1]; OCI-P5x cells, without rucaparib",8.93% (active)
same,inhibition,"[2]; at 0.5 µM, stronger effect = higher value",2.35% (inactive)
same,inhibition,"[2]; measured here: combination with BGB IC20, at 0.005 µM",-20.9%
same,inhibition,"[2]; measured here: combination with BGB IC40, at 0.005 µM",-59.1%
same,inhibition,"[2]; measured here: combination with BGB IC40, at 0.05 µM",-23.9%
same,inhibition,"[2]; measured here: combination with cisplatin, at 0.5 µM, stronger effect = higher value",45.4%
same,inhibition,"[2]; measured here: combination with cisplatin, at 5 µM, stronger effect = higher value",109%
same,inhibition,"[3]; BGB combo, at 5 µM",98.8%
same,inhibition,[3]; at 0.5 µM,51.5% (inactive)
same,inhibition,"[3]; cisplatin combo, at 5 µM",100%
same,inhibition,"[3]; measured here: with BGB IC20 combination, at 0.5 µM",59.9%
same,inhibition,"[3]; measured here: with cisplatin IC20 combination, at 0.5 µM",50.6%
same,inhibition,"[3]; single agent, at 5 µM",99.4%
same,inhibition,"[4]; BGB IC20 combo, at 0.005 µM",8.79%
same,inhibition,"[4]; BGB IC40 combo, at 0.005 µM",19.9%
same,inhibition,"[4]; BGB IC40 combo, at 0.05 µM",92.5%
same,inhibition,[4]; at 0.5 µM,-29.5% (inactive)
same,inhibition,"[4]; cisplatin combo, at 0.05 µM",92.7%
same,inhibition,"[4]; cisplatin combo, at 0.5 µM",-33.3%
same,inhibition,"[4]; cisplatin combo, at 5 µM",-7.7%
same,inhibition,"[4]; measured here: 5 uM single agent, at 5 µM",-12.8%
same,inhibition,[5]; at 0.5 µM,18.4% (inactive)
same,inhibition,"[5]; measured here: with BGB IC20, at 0.5 µM",20.6%
same,inhibition,"[5]; measured here: with BGB IC20, at 5 µM",98.9%
same,inhibition,"[5]; measured here: with cisplatin IC20, at 0.5 µM",17.4%
same,inhibition,"[5]; measured here: with cisplatin IC20, at 5 µM",99.2%
same,inhibition,"[5]; single agent, at 5 µM",99.2%
same,inhibition,[6]; at 0.5 µM,23.7% (inactive)
same,inhibition,"[6]; measured here: BGB combination, at 0.5 µM",20.7%
same,inhibition,"[6]; measured here: BGB combination, at 5 µM",64.6%
same,inhibition,"[6]; measured here: cisplatin combination, at 0.5 µM",9.8%
same,inhibition,"[6]; measured here: cisplatin combination, at 5 µM",64%
same,inhibition,[7]; at 0.5 µM,50.1% (inactive)
same,inhibition,"[7]; cisplatin combination, at 0.5 µM",50.8%
same,inhibition,"[7]; cisplatin combination, at 5 µM",83.4%
same,inhibition,"[7]; measured here: BGB IC40 combination 0.05 uM, at 0.05 µM",-5.63%
same,inhibition,"[7]; single agent, at 5 µM",99.8%
same,inhibition,[8]; at 0.5 µM,56.4% (inactive)
same,inhibition,"[8]; cisplatin combo, at 5 µM",95.3%
same,inhibition,"[8]; measured here: BGB IC40 combination, at 0.05 µM",-6.4%
same,inhibition,"[8]; measured here: combination with cisplatin, at 0.5 µM",76.3%
same,inhibition,"[8]; single agent, at 5 µM",94.7%
